Compounds without any hit were thinned out: in the full panel of roughly 83,000, 20% have a hit.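 96-well plates, one dose, 48 hours. Percent growth reported; active if below 10.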 A number with no mark means an inactive call.
Test system: HL-60(TB) leukemia
Assay: NCI-60 one-dose screen, 48 h (100 = growth as untreated, 0 = no growth, -100 = all killed)
Conditions: 10 µM unless noted

Structure (SMILES)	growth
Cn1c(=O)[nH]c2ccccc2c1=O	111%
Cc1ccc(-c2cc(C(=O)Nc3ccc(S(=O)(=O)N4CCCCC4)cc3)[nH]n2)c(O)c1	48.7%
CC(=O)OCCc1ccccc1	92%
S=C(c1ccc2c(c1)OCO2)N1CCN(c2cccc(Cl)c2)CC1	11.9%
CCOC(=O)/C(=C/c1ccc(OC)cc1)N(CC)CC	98%
O=S(=O)(NCCNc1cc(-c2cn(-c3ccccc3)nc2-c2ccccc2)ccn1)c1ccc(F)cc1	69.9%
COc1ccc(OC)c(-c2c(C#N)c(-c3ccc(Cl)cc3)nc3c2c(-c2ccccc2)nn3-c2ccccc2)c1	99%
FC(F)(F)Oc1ccc2nc3nc4ccc[nH]c4cc3c2c1	73.4%
COc1ccc(-c2csc(NC(=O)Nc3nc(-c4ccc(OC)cc4)cs3)n2)cc1	80.6%
COc1cccc(OC)c1OC(=O)c1ccccc1	110%
CC(C)(C)CC(C)(C)Nc1c(-c2c(O)c3ccccc3oc2=O)nc2sccn12	99.7%
O=C(NCCCNc1cc(-c2cn(-c3ccccc3)nc2-c2cccc(O)c2)ccn1)c1cccc(O)c1	35.2%
CC12CC(C#N)CCC1O2 (stereo unspecified)	101%
CNC(=O)c1cccnc1	99.5%
CCN(CC)C(=O)C1(C)CCCC2(C)c3cc(OC(C)=O)ccc3CCC12 (stereo unspecified)	71.2%
CC(CN1CCN(CCOCCO)CC1)CN1c2ccccc2Sc2ccc(Cl)cc21 (stereo unspecified)	80.8%
